The source of these data is PubChem BioAssay (NCI).

Compounds without any hit were thinned out: in the full panel of roughly 83,000, 20% have a hit.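 Activity criterion: percent growth below 10, measured after cells in 96-well plates were exposed to a single compound concentration for 48 hours.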 Values without a mark were called inactive. Active and inactive are the calls of the source.

In the assay the test system is MDA-MB-468 breast. Kind of assay: NCI-60 one-dose screen, 48 h (100 = growth as untreated, 0 = no growth, -100 = all killed). The settings on record: 10 µM unless noted.
For `O=C1/C(=N\c2cc(=O)[nH]n2S(=O)(=O)c2ccccc2)Nc2ccccc21`, the growth is 106%.
For the compound `O=C(Nc1ccc(Cl)c(Cl)c1)Nc1ccccc1O`, the growth is 0.995% (active).
Then `CCCCCCCCCCCCCC[n+]1cccc(C(N)=O)c1`, with -59.9% (active); and `COc1ccc(O)c(-c2cc(-c3ccc(Cl)cc3)c(C#N)c(=O)[nH]2)c1`, with 78.8%.
Then `Cc1ccc(C(CN(C)C)C(=O)c2ccccc2)cc1` (stereo not given), with 4.73% (active).
Take `O=C(Cc1ccc(/C=C/C(=O)c2ncc[nH]2)cc1)Nc1ccc(Br)cc1`: the growth is 19.6%.
Then `O=[N+]([O-])c1cnc(N2CCN(CC3CC3)CC2)nc1N1CCN(CC2CC2)CC1`, with 76.9%; and `COc1cc(/C=C/C(=O)N2CCN(C(=O)/C=C/c3cc(OC)c(OC)c(OC)c3)CC2)cc(OC)c1OC`, with 102%; and `O=C(N/N=C/c1ccc(OC(F)F)c(OC2CCCC2)c1)c1cnn2c1NC(c1ccccc1)C2` (stereo not given), with 84%.
To `Brc1ccc(/C=C(/C2=NCCN2)n2ccc3ccccc32)cc1` belongs 50.8%; to `O=c1ccc2nc(-c3ccccc3)nn(-c3ccccn3)c-2c1`, -65.2% (active); to `Cc1cc(NCc2cc(Nc3ccnc4cc(Cl)ccc34)ccc2F)nc(N2CCOCC2)n1`, 39.9%.
Then `COc1cc2nc(NC3CCC3)nc(NC3CCN(C(C)C)CC3)c2cc1OC`, with 16.5%; and `CCN(c1ccc(C(=O)N2CCN(c3ccccc3)CC2)cc1)S(C)(=O)=O`, with 92.5%.
Consider `O=C1CC(=NCC(=O)n2c(-c3ccccc3)nc3ccccc32)NN1`, for which the growth was 94%.
To `C/C(=N\NC(N)=S)C(C)(C)O` belongs 26.2%; to `O=C(CC(c1ccccc1)N1CCOCC1)c1ccccc1` (stereo not given), 73.4%.
Then `CCOC(=O)n1cc(-c2nonc2-c2cn(C)c3ccc(OC)cc23)c2cc(F)ccc21`, with 87.3%; and `CCOC(=O)C1CCN(c2ccc(N3C[C@@H](CNCc4ccc(C(=N)N)cc4)OC3=O)cc2)CC1`, with 100%; and `Cc1ccc(NC(C(=O)c2ccccc2)c2ccccc2)cc1` (stereo not given), with 8.06% (active).
To `Cc1ccc2c(n1)C(=O)C(Cl)=C(Nc1cccc(C(=O)OC(C)(C)C)c1)C2=O` belongs -57.7% (active).
With `C/C(=N\NC(=O)C(C)SC(C)C(=O)N/N=C(\C)c1cccnc1)c1cccnc1` (stereo not given), the growth is 103%.
To `CCN1CCN(c2nc(NCCNc3ccnc4cc(Cl)ccc34)c3ccccc3n2)CC1` belongs -28.8% (active); to `CCN1CCN(c2nc(NCCCNc3ccnc4cc(Cl)ccc34)c3ccccc3n2)CC1`, 29.1%.
To `COc1ccc(Nc2ncccc2C(=O)NCc2cn(Cc3cccc(Oc4ccccc4)c3)nn2)c(OC)c1` belongs 14.8%.
Then `COc1cccc(/C=C/C(=O)c2cc3c(N)c(C(=O)Nc4cccc5ccccc45)sc3nc2C)c1`, with 17.4%; and `C=C1C(=O)O[C@H]2[C@H]1CC/C(C=Nc1c(N)cc(F)cc1Br)=C\CC[C@@]1(C)O[C@@H]21`, with 44%.
For `O=C1OC(c2ccc(-c3ccccc3)cc2)=C/C1=C/C=C/c1ccccc1`, the growth was 99.7%.
To `CN1CCN(c2ccc(Nc3nc(NCCNS(=O)(=O)c4ccccc4)c4sccc4n3)cc2)CC1` belongs 90.5%; to `COc1ccc2c(c1)OC13Oc4cc(OC)ccc4C=C1CCCCC3=C2`, 95.6%; to `COc1ccc(C(=O)c2c(N)c(C#N)cn2-c2ccccc2OC)cc1`, 31%.
Then `CC(C)CC1NC(C)(C)CO1` (stereo not given), with 108%; and `N#Cc1c(Nc2ccccc2)nc2n(c1=O)-c1ccccc1Sc1ccccc1-2`, with 72.8%.
To `COc1ccc(Nc2nn3c(C)cc(C)nc3c2C(=O)Nc2ccc(C)cc2)c(OC)c1` belongs 91.6%; to `Cc1c(Cl)cccc1NC(=O)c1sc2nc3c(cc2c1N)CCCCC3`, 22.4%; to `O=C1/C(=C/c2ccc(O)cc2O)N=C2SCCCN12`, 96.1%.
For `Cc1ccc(C)c2c1sc1nc3nc4sc5ccccc5n4c(=N)c3c(=O)n12`, the growth is 88.7%.
Then `COc1ccc(/C(=N\O)c2cc(OC)c(OC)c(OC)c2)c(OC)c1N`, with 29.2%; and `Cc1ccc(S(=O)(=O)c2c(COC(=O)c3cccc(C)c3)c(-c3ccccc3)nn2C)cc1`, with -83.9% (active).
Then `C=CC(=O)Nc1cccc(C)c1Nc1cc(-c2cccnc2Cc2c(C)c(OC)cc(OC)c2C)ncn1`, with 19.5%.
